This note sets out measurements from article PMC7862700, “An all-to-all approach to the identification of sequence-specific readers for epigenetic DNA modifications on cytosine”.

What all share (experiment): DAPPL (digital affinity profiling via proximity ligation, sequencing); 10 mM Tris-HCl pH 7.5, 50 mM NaCl, 1 mM DTT, 4% glycerol, room temperature, 30 min; GST-TFs on glutathione beads, 16-mer random dsDNA library, 0.1% formaldehyde crosslink after washing; high values mean tight binding
What all share (conditions): protein: recombinant; tags: N-terminal GST; dsDNA, one strand shown

The target in one experiment is T1, ERF (Homo sapiens, UniProt P50548 1-548).
T1 sequence: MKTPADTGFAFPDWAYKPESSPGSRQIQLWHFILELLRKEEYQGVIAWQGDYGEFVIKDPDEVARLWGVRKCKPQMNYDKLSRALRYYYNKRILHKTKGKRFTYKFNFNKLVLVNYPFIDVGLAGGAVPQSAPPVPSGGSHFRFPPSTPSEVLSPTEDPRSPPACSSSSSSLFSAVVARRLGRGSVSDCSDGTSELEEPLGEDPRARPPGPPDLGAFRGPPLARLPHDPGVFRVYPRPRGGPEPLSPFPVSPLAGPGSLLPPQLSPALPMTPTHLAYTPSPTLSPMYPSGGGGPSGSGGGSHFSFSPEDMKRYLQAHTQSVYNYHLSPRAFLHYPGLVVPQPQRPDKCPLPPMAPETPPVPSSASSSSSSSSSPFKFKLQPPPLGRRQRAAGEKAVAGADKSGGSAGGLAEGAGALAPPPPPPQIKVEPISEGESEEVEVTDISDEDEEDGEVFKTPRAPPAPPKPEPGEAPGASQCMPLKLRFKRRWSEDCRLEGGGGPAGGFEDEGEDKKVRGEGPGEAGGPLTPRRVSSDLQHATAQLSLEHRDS
The procedure, abridged:
(§1)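 Human transcription factors carrying a GST fusion were produced in yeast, bound to glutathione beads, tagged with DNA barcodes and pooled together with a tag-only sample. Each pool was held with 200 nmole of a random double-stranded 16-mer DNA library in Tris/NaCl/DTT/glycerol buffer for 30 min at room temperature, then washed, crosslinked in 0.1% formaldehyde, proximity-ligated with BsaI/T4 ligase (1 h, 37 °C), PCR-amplified and sequenced on an Illumina NextSeq500. Binding signal is the read frequency of each hexamer for a given factor divided by its frequency in the tag-only sample.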

The next experiment deals with T2, ETV3L (Homo sapiens, UniProt Q6ZN32 1-361).
T2 sequence: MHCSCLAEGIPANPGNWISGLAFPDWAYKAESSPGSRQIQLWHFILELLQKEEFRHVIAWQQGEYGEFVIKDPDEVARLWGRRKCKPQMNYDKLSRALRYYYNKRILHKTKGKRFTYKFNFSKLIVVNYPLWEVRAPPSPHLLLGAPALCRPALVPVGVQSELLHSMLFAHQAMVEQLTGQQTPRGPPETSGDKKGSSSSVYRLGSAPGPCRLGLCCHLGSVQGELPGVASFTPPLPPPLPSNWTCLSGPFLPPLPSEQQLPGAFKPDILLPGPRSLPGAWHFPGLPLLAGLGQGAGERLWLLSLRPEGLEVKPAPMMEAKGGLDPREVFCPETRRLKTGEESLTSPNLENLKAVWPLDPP
The procedure, abridged:
as §1

Another experiment deals with T3, ETS2 (Homo sapiens, UniProt P15036 1-469).
T3 sequence: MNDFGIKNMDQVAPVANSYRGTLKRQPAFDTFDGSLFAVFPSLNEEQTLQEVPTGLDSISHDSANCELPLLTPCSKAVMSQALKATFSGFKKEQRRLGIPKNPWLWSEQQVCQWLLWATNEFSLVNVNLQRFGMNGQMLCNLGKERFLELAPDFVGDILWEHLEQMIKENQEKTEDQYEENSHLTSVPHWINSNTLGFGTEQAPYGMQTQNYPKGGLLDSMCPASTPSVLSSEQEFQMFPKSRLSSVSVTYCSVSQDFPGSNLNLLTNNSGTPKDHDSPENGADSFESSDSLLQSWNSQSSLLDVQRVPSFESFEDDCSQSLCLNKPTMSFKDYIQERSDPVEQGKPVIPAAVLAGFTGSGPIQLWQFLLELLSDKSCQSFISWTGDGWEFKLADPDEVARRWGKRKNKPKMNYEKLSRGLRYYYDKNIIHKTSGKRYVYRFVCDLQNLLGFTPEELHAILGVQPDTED
The procedure, abridged:
as §1

The next experiment addresses T4, SPDEF (Homo sapiens, UniProt O95238 1-335).
T4 sequence: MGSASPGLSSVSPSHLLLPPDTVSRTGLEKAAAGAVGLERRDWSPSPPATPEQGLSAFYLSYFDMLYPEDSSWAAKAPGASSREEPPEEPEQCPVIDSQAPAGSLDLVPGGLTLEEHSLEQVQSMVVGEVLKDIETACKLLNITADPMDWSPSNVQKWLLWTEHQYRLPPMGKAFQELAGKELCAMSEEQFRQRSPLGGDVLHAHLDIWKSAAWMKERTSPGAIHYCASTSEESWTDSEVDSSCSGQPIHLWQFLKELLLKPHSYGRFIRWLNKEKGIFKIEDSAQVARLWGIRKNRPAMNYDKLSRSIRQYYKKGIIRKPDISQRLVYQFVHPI
The procedure, abridged:
as §1

The target in another experiment is T5, ETV7 (Homo sapiens, UniProt Q9Y603 1-341).
T5 sequence: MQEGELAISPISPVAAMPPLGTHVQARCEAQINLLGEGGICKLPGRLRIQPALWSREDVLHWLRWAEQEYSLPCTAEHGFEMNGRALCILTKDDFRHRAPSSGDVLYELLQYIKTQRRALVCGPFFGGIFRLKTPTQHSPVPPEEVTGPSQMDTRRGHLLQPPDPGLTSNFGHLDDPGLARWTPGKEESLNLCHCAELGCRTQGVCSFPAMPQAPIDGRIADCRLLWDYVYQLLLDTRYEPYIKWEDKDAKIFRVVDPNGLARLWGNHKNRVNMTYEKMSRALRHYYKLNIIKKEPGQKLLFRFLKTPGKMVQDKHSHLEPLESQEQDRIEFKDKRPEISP
In outline:
as §1

Another experiment addresses T6, ELF5 (Homo sapiens, UniProt Q9UKW6-2 1-255).
T6 sequence: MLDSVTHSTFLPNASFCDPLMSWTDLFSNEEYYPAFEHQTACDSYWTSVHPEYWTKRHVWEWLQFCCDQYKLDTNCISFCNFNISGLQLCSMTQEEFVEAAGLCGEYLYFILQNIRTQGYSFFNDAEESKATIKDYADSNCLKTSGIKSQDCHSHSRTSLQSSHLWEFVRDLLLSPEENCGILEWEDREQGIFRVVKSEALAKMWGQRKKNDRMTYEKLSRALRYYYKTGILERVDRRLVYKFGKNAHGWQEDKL
The procedure, abridged:
as §1

The target of another experiment is T7, ETV3 (Homo sapiens, UniProt P41162-2 1-143).
T7 sequence: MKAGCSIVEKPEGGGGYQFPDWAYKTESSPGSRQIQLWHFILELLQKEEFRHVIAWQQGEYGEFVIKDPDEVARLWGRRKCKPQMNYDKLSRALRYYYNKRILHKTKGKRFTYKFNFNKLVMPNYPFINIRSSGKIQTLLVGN
In outline: as §1

The next experiment has as its target ETV6 (Homo sapiens, UniProt P41212 1-452). The procedure, abridged: as §1

Chain of ETV6 (P41212 whole entry): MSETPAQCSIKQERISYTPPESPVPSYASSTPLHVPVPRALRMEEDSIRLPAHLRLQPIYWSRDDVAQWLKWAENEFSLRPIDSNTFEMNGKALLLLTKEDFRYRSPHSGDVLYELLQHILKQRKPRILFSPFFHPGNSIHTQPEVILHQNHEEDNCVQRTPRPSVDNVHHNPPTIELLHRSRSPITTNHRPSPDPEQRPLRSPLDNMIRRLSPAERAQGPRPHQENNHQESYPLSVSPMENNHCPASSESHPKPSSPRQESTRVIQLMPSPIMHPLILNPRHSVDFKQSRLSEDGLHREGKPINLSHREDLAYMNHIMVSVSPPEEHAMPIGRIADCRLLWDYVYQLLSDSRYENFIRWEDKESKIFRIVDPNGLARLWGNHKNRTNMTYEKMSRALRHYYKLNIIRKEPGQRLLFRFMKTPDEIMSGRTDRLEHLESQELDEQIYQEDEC

In the case of CTCCTA, the binding signal with ERF is 1.49 fold enrichment (6-mer frequency, TF over GST control); with ETV3L, 1.36 fold enrichment (6-mer frequency, TF over GST control); in the experiment with ETS2, 1.32 fold enrichment (6-mer frequency, TF over GST control); with SPDEF, 1.34 fold enrichment (6-mer frequency, TF over GST control); with ETV7 it was 1.37 fold enrichment (6-mer frequency, TF over GST control); with ELF5, 1.41 fold enrichment (6-mer frequency, TF over GST control). The binding signal was 1.23 fold enrichment (6-mer frequency, TF over GST control) in the experiment with ETV3 and 1.29 fold enrichment (6-mer frequency, TF over GST control) in the experiment with ETV6.
Regarding ATTTAG, the binding signal with ERF was 1.22 fold enrichment (6-mer frequency, TF over GST control); with ETV3L it was 1.15 fold enrichment (6-mer frequency, TF over GST control); with ETS2 it was 1.07 fold enrichment (6-mer frequency, TF over GST control); with SPDEF, 1.13 fold enrichment (6-mer frequency, TF over GST control); in the experiment with ETV7, 1.07 fold enrichment (6-mer frequency, TF over GST control); with ELF5 it was 1.04 fold enrichment (6-mer frequency, TF over GST control). For the same sequence, the binding signal in the experiment with ETV3 is 1.12 fold enrichment (6-mer frequency, TF over GST control); in the experiment with ETV6 it was 1.21 fold enrichment (6-mer frequency, TF over GST control).
Regarding GAACAA, the binding signal is 1.24 fold enrichment (6-mer frequency, TF over GST control) with ERF; 1.2 fold enrichment (6-mer frequency, TF over GST control) with ETV3L; 1.22 fold enrichment (6-mer frequency, TF over GST control) with ETS2; 1.14 fold enrichment (6-mer frequency, TF over GST control) in the experiment with SPDEF; 1.17 fold enrichment (6-mer frequency, TF over GST control) with ETV7; 1.23 fold enrichment (6-mer frequency, TF over GST control) in the experiment with ELF5. Besides, the binding signal in the experiment with ETV3 is 1.18 fold enrichment (6-mer frequency, TF over GST control); with ETV6 it was 1.25 fold enrichment (6-mer frequency, TF over GST control).
TTTTAC: the binding signal was 1.3 fold enrichment (6-mer frequency, TF over GST control) with ERF; 1.32 fold enrichment (6-mer frequency, TF over GST control) with ETV3L; 1.44 fold enrichment (6-mer frequency, TF over GST control) in the experiment with ETS2; 1.32 fold enrichment (6-mer frequency, TF over GST control) with SPDEF; 1.52 fold enrichment (6-mer frequency, TF over GST control) with ETV7; 1.27 fold enrichment (6-mer frequency, TF over GST control) with ELF5. Moreover, the binding signal is 1.45 fold enrichment (6-mer frequency, TF over GST control) in the experiment with ETV3 and 1.33 fold enrichment (6-mer frequency, TF over GST control) with ETV6.
Turning to CCTCCC, the binding signal in the experiment with ERF is 1.59 fold enrichment (6-mer frequency, TF over GST control); in the experiment with ETV3L, 1.49 fold enrichment (6-mer frequency, TF over GST control); in the experiment with ETS2, 1.58 fold enrichment (6-mer frequency, TF over GST control); in the experiment with SPDEF, 1.38 fold enrichment (6-mer frequency, TF over GST control); with ETV7, 1.44 fold enrichment (6-mer frequency, TF over GST control); in the experiment with ELF5 it was 1.49 fold enrichment (6-mer frequency, TF over GST control). For the same sequence, the binding signal with ETV3 was 1.43 fold enrichment (6-mer frequency, TF over GST control); with ETV6, 1.44 fold enrichment (6-mer frequency, TF over GST control).
ACCTGC: the binding signal with ERF is 1.35 fold enrichment (6-mer frequency, TF over GST control); with ETV3L, 1.42 fold enrichment (6-mer frequency, TF over GST control); with ETS2, 1.5 fold enrichment (6-mer frequency, TF over GST control); in the experiment with SPDEF it was 1.4 fold enrichment (6-mer frequency, TF over GST control); in the experiment with ETV7, 1.48 fold enrichment (6-mer frequency, TF over GST control); in the experiment with ELF5, 1.39 fold enrichment (6-mer frequency, TF over GST control). The binding signal was 1.44 fold enrichment (6-mer frequency, TF over GST control) with ETV3 and 1.66 fold enrichment (6-mer frequency, TF over GST control) with ETV6.
ACGATT: the binding signal with ERF is 1.4 fold enrichment (6-mer frequency, TF over GST control); in the experiment with ETV3L it was 1.28 fold enrichment (6-mer frequency, TF over GST control); in the experiment with ETS2 it was 1.26 fold enrichment (6-mer frequency, TF over GST control); in the experiment with SPDEF it was 1.27 fold enrichment (6-mer frequency, TF over GST control); with ETV7, 1.28 fold enrichment (6-mer frequency, TF over GST control); in the experiment with ELF5, 1.24 fold enrichment (6-mer frequency, TF over GST control). Besides, the binding signal with ETV3 was 1.32 fold enrichment (6-mer frequency, TF over GST control); with ETV6 it was 1.31 fold enrichment (6-mer frequency, TF over GST control).
For the sequence CCTGTT, the binding signal with ERF is 1.66 fold enrichment (6-mer frequency, TF over GST control); with ETV3L, 1.79 fold enrichment (6-mer frequency, TF over GST control); with ETS2, 1.8 fold enrichment (6-mer frequency, TF over GST control); in the experiment with SPDEF it was 2.09 fold enrichment (6-mer frequency, TF over GST control); with ETV7, 1.63 fold enrichment (6-mer frequency, TF over GST control); with ELF5, 2.1 fold enrichment (6-mer frequency, TF over GST control). The binding signal was 1.9 fold enrichment (6-mer frequency, TF over GST control) with ETV3 and 1.73 fold enrichment (6-mer frequency, TF over GST control) with ETV6.
